MITF TRPM1 HTS: MITF TRPM1 promoter activation in melanoma cells; SK-MEL-5 TRPM1-promoter luciferase, 24 h; % of positive control, neutral wells = 0; activation, % at 12.5 µM; actives 0.75% (n = 300,000); AID 588334;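 active means mean activation of at least 80% with every replicate also reaching 80%; inconclusive means mean reaches 80% but some replicate falls short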;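 further: 0% = neutral control wells and 100% = parthenolide positive control wells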
Wnt act: Wnt/beta-catenin pathway activation | Wnt/beta-catenin reporter cell assay, activator, plate reader | activation, % at 9.35 µM | actives 1.2% (n = 300,000) | AID 743398; in the data active means activation above about 30%, passing the limit was not always enough; inconclusive means no clear call, values can overlap the other calls;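 further: 0% = neutral control wells and 100% = positive control wells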
GAA850 FXN act: increases GAA850 frataxin promoter reporter activity; HEK293 lucGAA850 FXN promoter luciferase reporter, 24 h; percent of 10 µM SAHA response; activation, % at 6 µM; actives 0.56% (n = 360,000);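 active means activation above the average of all compounds screened plus 3 SD, cutoff fixed separately per campaign, cut at about 7.5% in these data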;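 further: 0% = DMSO wells and 100% = 10 µM SAHA wells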
esBAF inh: SWI/SNF esBAF complex inhibition | mouse ES cells, Bmi1-luciferase knock-in reporter, 24 h; 100% = twice the neutral-well signal | reporter increase, % at 12.5 µM | actives 2% (n = 350,000) | AID 602393; in the data active means activation above about 40%; inconclusive means no clear call, values can overlap the other calls;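 further: 0% = median of the plate's neutral control wells and 100% = double that signal; a rise in the Bmi1 reporter signal indicates esBAF inhibition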
An asterisk follows results filed as active; ? = inconclusive; nt = not tested or not shown. Only some compounds are listed: those with a hit (about 2.8% of all), similar ones and a draw of the others.

SMILES | MITF TRPM1 HTS | Wnt act | GAA850 FXN act | esBAF inh
COc1ccccc1OCCNC(=O)c1ccc(C(C)(C)C)cc1 | nt | 0.0 | 5.0 | nt
Cc1cccc(NC(=O)c2cnn3ccccc23)c1C | ? | -0.9 | 2.9 | 41.9*
COc1cccc(-n2cc3c(=O)n(C)c(=O)n(C)c3c2)c1 | 18.5 | nt | 4.8 | 47.5*
CCOc1ccc2nc(NC(=O)C3CCN(C(=O)c4ccco4)CC3)sc2c1 | 76.9 | 20.7 | 3.1 | 65.3*
CCCN1C[C@H](C)[C@@H](OC)CN(C)C(=O)c2ccc(NC(=O)c3ccccc3)cc2OC[C@H]1C | nt | nt | nt | 1.8
Cc1ccc(NC(=O)CN2CCCC2c2cccn2C)cc1C (configuration not stated) | 2.1 | -4.6 | 1.1 | -4.4
CO[C@H]1CN(C)C(=O)c2cc(NC(=O)C3CC3)ccc2OC[C@H](C)N(C(=O)c2cnccn2)C[C@@H]1C | nt | nt | nt | 2.6
COc1ccc(NC(=O)N(C)C[C@@H]2Oc3ccc(NC(=O)CCC(F)(F)F)cc3C(=O)N([C@H](C)CO)C[C@@H]2C)cc1 | nt | nt | nt | 7.9
O=C(Nc1cnc2ccccc2c1)c1ccncc1 | 20.1 | 19.5 | 0.1 | -1.5
CC(C)C#Cc1ccc2c(c1)O[C@@H](CN(C)C(=O)c1ccccn1)[C@@H](C)CN([C@H](C)CO)S2(=O)=O | nt | nt | nt | 1.6
COc1ccc(NC(=O)Nc2ccc3c(c2)C(=O)N([C@@H](C)CO)C[C@@H](C)[C@@H](CN(C)S(=O)(=O)c2ccc(C)cc2)O3)cc1 | nt | nt | nt | -6.0
CCc1cc(C(=O)Nc2ncccc2O)sc1C | 2.3 | 36.5* | 1.0 | nt
C[C@@H]1CN([C@H](C)CO)C(=O)c2cc(NC(=O)CCC(F)(F)F)ccc2O[C@@H](C)CCCCO[C@@H]1CN(C)C(=O)c1ccccc1 | nt | nt | nt | 2.0
NC(=O)Nc1ccc(C(=O)OCC(=O)N(Cc2ccccc2)C2CCS(=O)(=O)C2)cc1 (configuration not stated) | -11.3 | -0.8 | 0.5 | -1.8
CN(C)c1ccc(C(=O)/C=C/c2ccc(Br)cc2)cc1 | 33.2 | 29.1 | 1.7 | 20.0
CC(=O)N1[C@H](C(=O)NCc2ccccc2F)[C@@H](CO)[C@@H]2Cn3c(ccc(-c4ccccc4)c3=O)[C@@H]21 | nt | nt | nt | -1.3
Cc1nn(-c2ccccc2)c(C)c1C(=O)OCC(=O)NC12CC3CC(CC(C3)C1)C2 | 18.7 | 0.0 | 0.5 | 50.1*
Nc1ccccc1C#Cc1ccccc1 | 132.8* | 38.9* | 3.5 | 68.6*
O=C(/C=C/Nc1ccc(F)cc1)c1ccc(Br)cc1 | 47.3 | 61.4* | 6.1 | nt
Cc1ccc(CNC(=O)c2ccc[nH]2)cc1 | -4.0 | -1.7 | 1.9 | nt
O=C(NC1CCCCC1)c1ccc(-c2cn[nH]c2)c2ccoc12 | nt | 2.7 | 6.3 | 53.1*
Cc1cc(C(=O)N/N=C/c2ccc3c(c2)OCO3)c(C)n1-c1ccc(F)cc1 | -1.1 | -0.5 | 2.0 | nt
C[C@@H]1CN([C@H](C)CO)C(=O)c2cccc(NC(=O)c3ccncc3)c2O[C@@H]1CN(C)Cc1ccc(C(=O)Nc2ccccc2N)cc1 | nt | nt | nt | -19.9
O=C(CNC(=O)c1ccco1)Nc1ccc(Br)cc1 | 43.9 | 17.9 | 3.1 | 42.4*
COC(=O)c1ccc(NC(=O)Nc2ccc(F)cc2F)cc1 | 50.1 | -3.7 | 4.7 | 78.5*
SMILES | MITF TRPM1 HTS | Wnt act | GAA850 FXN act | esBAF inh
N#C/C(=N/Nc1ccc([N+](=O)[O-])cc1)C(=N)N1CCCCC1 | 101.3* | nt | 2.5 | nt
Cc1cccc(NC(=O)c2ccc(S(=O)(=O)NCc3ccco3)cc2)n1 | 48.9 | -1.1 | 0.8 | 56.2*
COc1ccc(/C=C/C(=O)c2ccc[nH]2)cc1OC | 59.3 | 5.8 | 2.1 | 53.3*
Cc1ccc2c(c1)c1cccc3c1n2CCN3CCC(N)=O | 76.1 | nt | -1.5 | 74.8*
Cc1oc(C(=O)O)cc1COc1ccc2c3c(c(=O)oc2c1C)CCC3 | nt | -6.7 | 6.1 | 0.7
O=C(CSc1nnc(-c2ccc(O)cc2)o1)Nc1ccccc1 | 44.9 | 34.1* | 1.1 | 17.7
O=C(c1cccs1)N1CCn2c1nc1ccccc12 | 82.4* | 14.6 | 3.5 | 36.2
O=C(Nc1cccnc1)c1ccc(COc2ccccc2Br)o1 | 10.3 | nt | -0.8 | 4.4
COc1ccc(C(=O)Cn2nnc(-c3cccs3)n2)cc1 | nt | 51.0* | 2.3 | 7.6
Cc1ccc(C)c(NC(=O)CSc2nccn2Cc2ccco2)c1 | 31.4 | 7.3 | 2.4 | 55.7*
O=C(Nc1cc(Cl)ccc1O)c1cc(-c2ccco2)on1 | 74.0 | 30.0 | 4.3 | 66.7*
CCN(CC)C(=O)c1cc2sc3ccccc3c2s1 | 97.8* | nt | 7.2 | 80.4*
Cc1c(C(=O)OC2CCCCC2)[nH]c2c1C(=O)CC(C)(C)C2 | 53.1 | -1.7 | 1.1 | 36.5
CCC(=O)N1C[C@H](O)COC[C@H]2O[C@@H](CC(=O)NCc3cc(F)cc(F)c3)CC[C@@H]21 | nt | nt | nt | 4.3
CSc1ncc(C(=O)Nc2ccc(Cl)cc2)c(C)n1 | 7.6 | 2.5 | 1.0 | 5.2
Cc1ccccc1C(=O)c1cccn1CC(=O)NCc1cccc(Cl)c1 | 39.5 | 4.6 | 1.4 | 64.0*
Cn1cc(SCC(=O)N2CCOCC2)c2ccccc21 | nt | 0.9 | 2.3 | 16.3
C[C@@H]1CN([C@@H](C)CO)C(=O)Cc2cc(NC(=O)CCC(F)(F)F)ccc2O[C@H]1CN(C)Cc1ccc(Cl)c(Cl)c1 | nt | nt | nt | 6.9
Cc1ccccc1Nc1nc(N)nc(CSc2nnnn2C)n1 | 45.7 | 0.3 | 6.3 | 55.9*
COC(=O)c1ccc(N2CCN(CC(=O)c3ccc(-c4ccccc4)cc3)CC2)c([N+](=O)[O-])c1 | -17.2 | nt | -1.6 | 48.5*
c1ccc2c(c1)NC1(CCCCCC1)n1c-2nc2ccccc21 | nt | nt | 5.5 | 45.9*
COC(=O)C[C@H]1CC[C@H](N)[C@@H](CO)O1 | nt | nt | nt | -2.9
C[C@H](CO)N1C[C@H](C)[C@@H](CN(C)S(=O)(=O)c2cccs2)OCCCC[C@H](C)Oc2ccc(NC(=O)c3ccncc3)cc2C1=O | nt | nt | nt | -3.1
CCCN(C)C[C@@H]1OCCCC[C@H](C)Oc2ccc(NC(=O)CCCN(C)C)cc2C(=O)N([C@@H](C)CO)C[C@@H]1C | nt | nt | nt | -4.5
NS(=O)(=O)c1ccc(NC(=O)COC(=O)c2ccc3c(c2)OCCO3)cc1 | -14.6 | -1.0 | 0.6 | -7.1
SMILES | MITF TRPM1 HTS | Wnt act | GAA850 FXN act | esBAF inh
O=C1CCN(Cc2ccccc2)CCN1CCSc1ccccc1 | 60.9 | 27.0 | 1.7 | 61.2*
CCOC(=O)N/N=C\c1ccccc1OC/C=C/c1ccccc1 | 49.4 | 41.5* | 3.6 | 46.0*
COc1ccc(C(=O)Nc2nnc(-c3ccccc3)s2)cc1 | 21.8 | 8.8 | 3.2 | 46.6*
CC(C)C#Cc1ccc2c(c1)O[C@@H](CN(C)C(=O)c1ccccn1)[C@H](C)CN([C@H](C)CO)S2(=O)=O | nt | nt | nt | 10.2
Cc1cc(C(=O)CSc2nnnn2C)c(C)n1C1CC1 | 17.5 | 2.7 | 3.8 | nt
Clc1ccccc1CSc1cc2c(nn1)-c1ccccc1CC2 | 58.4 | nt | 3.0 | 88.1*
Cc1ccc2oc(C(=O)Nc3nnc(C)s3)c(C)c2c1 | 43.6 | 57.5* | 2.5 | 65.1*
CCOC(=O)c1cnc(SCC(=O)c2ccccc2)nc1N | 96.8* | nt | 3.6 | 16.1
Cc1noc(C)c1S(=O)(=O)Nc1ccc2c(c1)CC(=O)N([C@@H](C)CO)C[C@@H](C)[C@H](CN(C)Cc1ccc(C(=O)Nc3ccccc3N)cc1)O2 | nt | nt | nt | -10.3
CC(=O)Nc1ccc(NC(=O)C(C)OC(=O)/C(C#N)=C/c2ccc(N(C)C)cc2)cc1 (configuration not stated) | 81.2* | 19.5 | 2.6 | 66.0*
O=C(Nc1cccc(OC(=O)c2ccco2)c1)c1ccco1 | nt | 9.2 | -0.3 | 7.4
COc1ccc(NC(=O)C2Cc3ccccc3O/C2=N\O)cc1 (configuration not stated) | 86.1* | 9.8 | 4.3 | 31.3
CN1CCN(S(=O)(=O)c2ccc(Cl)cc2)CC1 | 0.2 | -2.8 | 0.6 | -2.6
COc1ccc(NC(=O)N(C)C[C@H]2Oc3ccc(NS(=O)(=O)c4ccc(Cl)cc4)cc3CC(=O)N([C@@H](C)CO)C[C@@H]2C)cc1 | nt | nt | nt | -1.4

Assay outcomes deposited in PubChem by several laboratories.
